# Reference: article PMC5540273 (PLoS ONE, 2017)
# Test system: TYRO3
# Conditions: concentration: 1 μM, replicates: in singlicate; n = 1
# 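Note: KINOMEscan kinase panel screen.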
row,SMILES,%Inh
1,CS(=O)(=O)c1cccc(CNc2nc(Nc3ccc4c(c3)CCC(=O)N4)ncc2C(F)(F)F)c1,0%
2,COC(=O)Nc1nc2ccc(Oc3ccc(CC(=O)Nc4cc(C(F)(F)F)ccc4F)cc3)cc2[nH]1 [GW680903],0%
3,Cl.Cl.NC(CNC(=O)c1cc(Br)c(-c2ccnc3[nH]ccc23)s1)c1ccccc1 (stereo not shown) [GSK1322949],0%

# Test system: ULK1
# Conditions: concentration: 1 μM, replicates: in singlicate; n = 1
row,SMILES,%Inh
1,COc1ccc(NC(=O)c2ccoc2)cc1-c1ccc(C(=O)NCC2CC2)cc1 [GW810437],34%
2,O=C(Nc1n[nH]c2nc(-c3ccccc3O)ccc12)C1CC1 [SB-711880],0%
3,CNc1nccc(-c2ccc3c(N)n[nH]c3c2)n1 [GSK2206003],42%
4,c1ccc(Oc2ccc(Nc3ccnc4cc(-c5ccc(CN6CCCCC6)o5)ccc34)cc2)nc1 [GW567143],0%
5,Cc1ccc(NC(=O)c2ccc(Cl)c(Cl)c2)cc1-c1ccc(C(=O)Nc2ccncc2)cc1 [GSK1398460],15%
6,CC(C)(C)c1ccc(C(=O)Nc2cn3cc(-n4ccnc4)ccc3n2)cc1,0%
7,Cl.Cl.NCC(NC(=O)c1cc(-c2cccnc2)c(-c2ccnc3[nH]ccc23)s1)c1ccccc1 (stereo not shown) [GSK1323434],4%
8,Cc1ccc(Nc2ccnc(Nc3ccc(C)c(F)c3)n2)cc1O.Cl [GW582868],12%
9,O=C(Nc1n[nH]c2nc(-c3cccc(O)c3)ccc12)C1CC1 [SB-711805],0%
10,COc1cccc(NC(=O)NCCNc2ccnc(Nc3ccc(F)cc3)n2)c1 [GSK1379879],13%
11,Cc1cc(-c2c(-c3ccc(F)cc3)ncn2CCCN2CCOCC2)nc(N)n1 [SB-222517],20%
12,COc1ccc(C)c(Nc2ccnc(Nc3ccc(-c4cnc[nH]4)cc3)n2)c1.Cl [GW784041],0%
13,CN(C)CCNS(=O)(=O)c1ccc(-c2ccnc3[nH]ccc23)cc1 [GSK977620],73%
14,COc1cccc(CC(=O)N2CCc3cc(-c4cn(C)c5ncnc(N)c45)ccc32)c1 [GSK2608899],5%
15,COC(=O)Nc1nc2cc(Oc3ccc(NC(=O)Nc4cccc(SC)c4)cc3)ccc2[nH]1.Cl [GW697999],14%
16,Cc1ccc(O)cc1Nc1ccnc2cc(-c3ccc(CN4CCCCC4)o3)ccc12 [GW557777],0%
17,CN(c1ccc2c(c1)nc(NCc1ccccc1)n2C)c1ccnc(Nc2ccc(CS(C)(=O)=O)cc2)n1.Cl [GW811603],0%
18,COc1cccc(C2=C(Nc3cccc(O)c3)C(=O)NC2=O)c1 [SB-390771],17%
19,CC(C)NCC(Cc1ccccc1)NC(=O)c1cc(Br)c(-c2ccnc3[nH]ccc23)s1.Cl.Cl (stereo not shown) [GSK1383281],0%

row,SMILES,%Inh
1,Cc1ccc(O)cc1Nc1ccnc2ccc(C(C)(C)C)cc12 [GW856805],56%
2,NCCC(NC(=O)c1cc(Br)c(-c2ccnc3[nH]ccc23)s1)c1ccccc1.O=C(O)C(F)(F)F.O=C(O)C(F)(F)F (stereo not shown) [GSK1307810],30%
3,COc1ccc(C2=C(Nc3cccc(O)c3)C(=O)NC2=O)cc1 [SB-390766],26%
4,O=C(O)C(F)(F)F.O=c1[nH]ccc2nc(N[C@@H]3CCNC3)nc(Nc3cc(Cl)cc(Cl)c3)c12 [GSK2188764],99.8%
5,Cc1ccc(C)c(NC(=O)Nc2ccc(C)c(-c3ccc(C(=O)Nc4ccncc4)cc3)c2)c1 [GSK1398473],10%
6,Cn1cc(-c2ccc3c(c2)CCN3C(=O)Cc2cc(F)cc(F)c2F)c2c(N)ncnc21 [GSK2634140],14%
7,N#Cc1cnc2cc(-c3cnc(CNCCN4CCOCC4)s3)ccc2c1Nc1ccc(Oc2ccccc2)cc1 [GW664114],10%
8,CN1CCN(Cc2ccc(NC(=O)Nc3ccc(N(C)c4ccnc(Nc5ccc(CS(C)(=O)=O)cc5)n4)cc3)cc2)CC1.Cl [GW827654],0%
9,Fc1cc(Cl)ccc1Nc1ccnc2cc(-c3ccc(CN4CCOCC4)o3)ccc12 [GW560109],15%
10,Cl.N#CCc1ccc(Nc2nccc(Nc3ccc(Oc4ccccc4)cc3)n2)cc1 [GW639905],23%
11,CN(c1ccc(F)c(NC(=O)c2cccc(OC(C)(C)C#N)c2Cl)c1)c1ccc2nc(NC(=O)C3CC3)sc2n1,2%
12,CN(C)c1ncnc2nc[nH]c12 [SKF-31736],14%
13,O=C(Nc1c(F)cccc1F)c1cc(C(=O)c2ccccc2F)c[nH]1 [GSK1326180],15%
14,Nc1ncc(-c2ccc3nccc(-c4ccncc4)c3c2)cc1S(=O)(=O)N1CCCCC1 [GSK1693850],0%
15,Fc1cc(Cl)ccc1Nc1ccnc2cc(-c3ccc(CN4CCSCC4)o3)ccc12 [GW560106],0%
16,CS(=O)(=O)c1cccc(CNc2nc(Nc3ccc4c(c3)CCC(=O)N4)ncc2C(F)(F)F)c1,69%
17,COC(=O)Nc1nc2ccc(Oc3ccc(CC(=O)Nc4cc(C(F)(F)F)ccc4F)cc3)cc2[nH]1 [GW680903],0%
18,Cl.Cl.NC(CNC(=O)c1cc(Br)c(-c2ccnc3[nH]ccc23)s1)c1ccccc1 (stereo not shown) [GSK1322949],49%
